Compounds with a hit are over-represented: about 2.1% of the library has one in this group of screens.
YB-1 expr inh: YB-1 expression inhibition | U2OS, qRT-PCR YB-1 vs CDIP delta delta Cp, 16 h; stronger effect = higher value; zero = DMSO, each unit about twofold | delta delta Cp (YB-1 minus CDIP) (no concentration beside the values) | 30,000 compounds, 0.37% hits | AID 434959;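 active = delta delta Cp rounded down to an integer at or above 3, about 3 SD of DMSO wells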;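 note: higher means less YB-1 transcript or more CDIP transcript relative to DMSO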
ROS inducer: inducers of reactive oxygen species in cancer cells | AID 624156 | U2OS ROS induction, H2DCF-DA fluorescence | 46,000 compounds, 2% hits | ROS induction (% of piperlongumine), % at 10 µM; in the data active = ROS induction above about 79%, passing the limit was not always enough;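 note: 0% = DMSO vehicle median and 100% = reference compound median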
An asterisk follows results filed as active; . = no result shown.

SMILES	YB-1 expr inh	ROS inducer
O=c1[nH]nc(CSc2ccc(Cl)cc2)c2ccccc12	.	-4.7
COc1ccccc1CN(C)C[C@H]1OCc2cnnn2CCCC(=O)N([C@@H](C)CO)C[C@H]1C	-0.412	-1.3
S=c1[nH]n(-c2ccc(Cl)cc2)c(=S)s1	5*	0.9
CCNc1sc(S(=O)(=O)CC)nc1S(=O)(=O)c1ccc(C)cc1	.	-3.9
COc1ccc(NC(=O)Nc2ccc3c(c2)CC(=O)N([C@@H](C)CO)C[C@H](C)[C@H](CN(C)S(=O)(=O)c2ccc(F)cc2)O3)cc1	0.347	96.6*
O=c1[nH]c(SC/C=C/c2ccccc2)nc2sc3c(c12)CCC3	.	-2.0
C[C@@H]1CCCCO[C@@H](CN(C)C(=O)Nc2ccccc2)[C@@H](C)CN([C@H](C)CO)C(=O)c2cc(NS(=O)(=O)c3cccs3)ccc2O1	0.288	9.3
COc1cccc(C(=O)N2CCCCCC2)c1	.	-9.0
O=C(CCCC1=NS(=O)(=O)c2ccccc2N1)N1CCCCCC1	.	-4.9
CN(C)Cc1ccc(C(=O)Oc2ccc(C(C)(C)C)cc2)cc1	-0.421	20.8
C[C@@H]1CCCCO[C@@H](CN(C)Cc2ccncc2)[C@@H](C)CN([C@H](C)CO)C(=O)c2cc(NC(=O)C3CCCCC3)ccc2O1	0.162	15.8
O=C(CSc1nc2ccccc2c(=O)[nH]1)Nc1ccc2c(c1)OCCO2	.	7.4
COc1ccc(C2=NN(S(C)(=O)=O)C(c3ccccc3OC)C2)cc1 (stereo unspecified)	0.447	163.5*
C[C@H]1CN([C@@H](C)CO)C(=O)c2cccc(NC(=O)c3ccc(-c4nccs4)cc3)c2O[C@H]1CN(C)S(=O)(=O)c1cccs1	0.0845	83.1*
COc1ccc(S(=O)(=O)N2CCC(C)CC2)cc1	.	-4.3
COc1ccc(NC(=O)Nc2cccc3c2O[C@H](CN(C)C(=O)Nc2c(C)noc2C)[C@H](C)CN([C@@H](C)CO)C3=O)cc1	-0.205	-7.3
CNC(=O)c1ccc(/C=C2/Oc3ccccc3N(Cc3cccc(C)c3)C2=O)cc1	.	-3.1
Cc1cc(-c2nc(-c3ccnn3S(=O)(=O)c3cccc(C(F)(F)F)c3)cs2)no1	.	28.7
O=C(O)C1CCC(CNCc2c(Cl)cccc2Cl)CC1 (stereo unspecified)	.	-13.9
C[C@@H]1CN([C@@H](C)CO)C(=O)Cc2cc(NS(=O)(=O)c3ccccc3)ccc2O[C@@H]1CN(C)C(=O)Nc1cccc2ccccc12	0.436	-3.2
Cn1nc(C(=O)N2CCN(c3cccc(C(F)(F)F)c3)CC2)c2c1-c1ccccc1OC2	.	-13.2
COc1ccc(CCNC(=O)CCn2c(SCC#N)nc3ccccc3c2=O)cc1OC	.	24.0
CC1(C)CC(=O)C2=C(C1)Nc1ccccc1N(C(=O)C(F)(F)F)C2c1ccc(Cl)cc1Cl (stereo unspecified)	-0.0941	10.0
C=CCn1cc(C=C2C(=O)OC3(CCCC3)OC2=O)c2ccccc21	.	45.0
C[C@H](CO)N1C[C@H](C)[C@H](CN(C)C(=O)NC2CCCC2)Oc2ncc(-c3cccc(C(F)(F)F)c3)cc2C1=O	-0.282	122.3*
SMILES	YB-1 expr inh	ROS inducer
C[C@H]1CN([C@@H](C)CO)C(=O)c2cccc(NC(=O)C3CC3)c2O[C@H]1CN(C)C(=O)Nc1ccc2c(c1)OCO2	1.14	6.8
CCN1/C(=C/C2=CC(=O)CC(C)(C)C2)Sc2ccccc21	0.215	163.6*
C=C1C(=O)O[C@H]2C1[C@H](OC(=O)/C(=C/CO)COC(=O)/C(C)=C/CO)CC(=C)[C@@H]1CC(=O)[C@@H](C)[C@@H]12 (stereo partly specified)	-0.292	87.2*
O=C(CCCn1c(=O)c2cccn2c2ccccc21)NC1CCCc2ccccc21 (stereo unspecified)	.	6.2
Cc1ccc(-c2cc(C(F)F)n3ncc(C(=O)NCc4cn(C)nc4C)c3n2)cc1	.	135.1*
COC(=O)C1=CN(c2ccc(F)cc2)C=C(C(=O)OC)C1c1cccc(O)c1	.	43.7
NC(=O)c1c(NC(=O)c2cnn3c(C(F)F)cc(-c4ccccc4)nc23)sc2c1CCC2	.	11.6
CSC(=O)OCC1=C[C@H](O)[C@@H]2C(C(=O)O)=CO[C@@H](OC3OC(CO)C(O)C(O)C3O)[C@H]12 (stereo partly specified)	4.11*	-9.5
O=S(=O)(/N=C(\Nc1ccccc1)c1ccccc1)c1ccc(Br)cc1	.	-8.8
O=C1Nc2cc(C(=O)N3CCc4ccccc4C3)ccc2Sc2ccccc21	.	-0.6
C[C@H]1CN([C@@H](C)CO)C(=O)c2cccc(NS(=O)(=O)c3ccc(F)cc3)c2O[C@@H]1CN(C)Cc1ccc(Oc2ccccc2)cc1	0.103	104.4*
COc1cc(-c2nnc(SCC(=O)c3ccc(Cl)cc3)n2-c2ccccc2)cc(OC)c1OC	.	-0.2
C[C@@H]1CN([C@@H](C)CO)C(=O)Cc2cc(NC(=O)Nc3ccc4c(c3)OCO4)ccc2O[C@@H]1CN(C)C	0.263	99.3*
CCOC(=O)c1c(NC(=O)CSc2nc(C)cc(C(F)(F)F)n2)sc2c1CCCC2	.	-3.4
Cc1cc(C)n2nc(SC(C)C(=O)NCc3ccccc3Cl)nc2n1 (stereo unspecified)	.	-13.0
CCOC(=O)N1CCC(NC(=O)CCc2cn(Cc3ccccc3C)c3ccccc23)CC1	.	-4.9
Cc1nn2c3c(cnc2c1-c1ccccc1)C(=O)CC(C)(C)C3	.	26.3
Cc1ncoc1C(=O)Nc1ccccc1F	.	-18.1
Cc1cc(C)c2c(n1)sc1c(=O)n(NC(=O)Nc3ccccc3)c(C)nc12	.	11.6
COc1cccc(S(=O)(=O)N(C)C[C@@H]2Oc3ncc(C#Cc4ccc(C(F)(F)F)cc4)cc3C(=O)N([C@H](C)CO)C[C@@H]2C)c1	0.711	129.2*
CC1CCCCC1NC(=O)c1cnn2c(C(F)(F)F)cc(-c3ccccc3)nc12 (stereo unspecified)	.	134.1*
CN1C2=C(C(=O)CC(C)(C)C2)C(c2ccccc2OCC(=O)Nc2ccc(F)cc2)C2=C1CC(C)(C)CC2=O	.	134.2*
C[C@@H]1CCCCO[C@@H](CN(C)C(=O)Nc2ccc(F)cc2)[C@@H](C)CN([C@H](C)CO)C(=O)c2cc(NC(=O)CCC(F)(F)F)ccc2O1	-0.0297	139.8*
COc1cc(-c2nnc(SCC(=O)c3cccc([N+](=O)[O-])c3)n2-c2ccccc2)cc(OC)c1OC	.	95.1*
c1ccc(-n2ncc3c(N4CCc5ccccc54)ncnc32)cc1	0.263	-4.3
SMILES	YB-1 expr inh	ROS inducer
COc1ccc(NC(=O)Nc2cccc3c2O[C@H](CN(C)Cc2ccc(Oc4ccccc4)cc2)[C@H](C)CN([C@@H](C)CO)C3=O)cc1	0.128	88.6*
COc1ccc(S(=O)(=O)Nc2ccc3c(c2)C(=O)N([C@H](C)CO)C[C@H](C)[C@@H](CN(C)S(C)(=O)=O)O3)cc1	15.5*	2.0
CCCCn1c(CN2CCN(CC)CC2)nc2c1c(=O)[nH]c(=O)n2C	.	-16.6
C[C@H](CO)N1C[C@H](C)[C@H](CN(C)Cc2ccc(Oc3ccccc3)cc2)Oc2c(NC(=O)Nc3ccc(F)cc3)cccc2C1=O	-0.48	12.1
Cc1ccc(S(=O)(=O)Nc2cccc3c2O[C@@H](CN(C)C(=O)Nc2ccc(C(F)(F)F)cc2)[C@@H](C)CN([C@H](C)CO)C3=O)cc1	-0.209	8.5
FC(F)(F)c1nnc2n1Nc1nc3ccccc3nc1S2	.	703.6*
CC1CCc2nc(NC(=O)c3ccc(Cc4ccccc4)cc3)sc2C1 (stereo unspecified)	-0.0737	54.0
CN1C(=O)/C(=C\c2cn(CC(=O)N3CCOCC3)c3ccccc23)C(=O)NC1=S	.	3.0
CCc1ccc(NS(=O)(=O)c2c(C)[nH]c(=O)[nH]c2=O)cc1	.	-3.9

Assay outcomes as filed in PubChem BioAssay.
